SMN2 splice up = qHTS Assay for Enhancers of SMN2 Splice Variant Expression | HEK293 SMN2-luciferase splicing reporter, luminescence, 30-36 h | Potency, µM (doses to about 46.1 µM), inactives show top-dose activity change, positive = activation, usual class: activators | hit rate 2.8% among 210,000 | AID 1458, 2008; further: % of control where 0% means no effect; nearly all actives have a fitted effect of over 55% in size
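HEK293 cells carry an SMN2 […]–luciferase reporter in which exon 7 inclusion puts luciferase in frame. Cells were plated 10-12 h before compound addition, then incubated 30-36 h at 37C. ONE-Glo luminescence was read; sodium butyrate at 4.5 mM final served as control.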
Luc counter = Counterscreen for Luciferase (Kinase-Glo TM) Inhibition; Luciferin 4-monooxygenase (Photuris pensylvanica), Q27757; Kinase-Glo luciferase, ATP luminescence, 8 min; AID 1379, 2008; Potency, µM (doses to about 38.3 µM), for the others: at the top dose activity change, negative = inhibition, usual class: inhibitors; hit rate 0.28% among 200,000; further: on the % scale 0 is the no-effect control and ±100 the full control effect; nearly all actives have a fitted effect of over 60% in size
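Substrate mix (final 50 mM imidazole pH 7.2, 50 mM KCl, 7 mM MgCl2, 10 uM ATP, 0.01% Tween 20, 0.05% BSA) plus pin-tool compound, then Kinase-Glo detection mix; 8 min ambient, luminescence read.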
Rab9 prom act = qHTS Assay for Rab9 Promoter Activators; hit rate 2.8% among 320,000; AID 485297, 2010; Huh7 Rab9 promoter-luciferase reporter, luminescence, 24 h; Potency, µM (series often up to 9.22 µM), inactives show at the top dose activation, negative = inhibition, hits mostly activators; further: % of control where 0% means no effect; nearly all actives have a fitted effect of over 60% in size
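Measured in stably transfected Huh7 cells bearing a Rab9 promoter–luciferase construct: 24 h compound treatment at 37 °C, followed by luminescence detection.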
ELG1 genotox = qHTS screen for small molecules that induce genotoxicity in human embryonic kidney (HEK293T) cells expressing luciferase-tagged ELG1; hit rate 1.3% among 330,000; Potency, µM (titrated, usually from 46 µM), for inactives: at the top dose activity change, positive = activation, actives largely listed as activators; HEK293T ELG1-luciferase reporter, luminescence, 16 h; further: % of control where 0% means no effect; nearly all actives have a fitted effect of over 60% in size
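HEK293T cells expressing luciferase-tagged ELG1 were exposed to compound or DMSO vehicle for 16 hr at 37 °C and 5% CO2. Luciferase activity was then measured with ONE-Glo after 30 min at room temperature.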
FLuc counter = qHTS profiling assay for firefly luciferase inhibitor/activator using purifed enzyme and Km concentrations of substrates (counterscreen for miR-21 project); AID 588342, 2011; hit rate 6.9% among 360,000; purified FLuc, Km substrates, luminescence inhibition; Potency, µM (highest dose often 57.5 µM), without a hit: at the top dose activity change, negative = inhibition, actives largely listed as inhibitors;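 further: plate controls were vehicle for no effect and reference inhibitor for full effect; nearly all actives have a fitted effect of over 55% in size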
Target sequence (P08659 whole entry, looked up): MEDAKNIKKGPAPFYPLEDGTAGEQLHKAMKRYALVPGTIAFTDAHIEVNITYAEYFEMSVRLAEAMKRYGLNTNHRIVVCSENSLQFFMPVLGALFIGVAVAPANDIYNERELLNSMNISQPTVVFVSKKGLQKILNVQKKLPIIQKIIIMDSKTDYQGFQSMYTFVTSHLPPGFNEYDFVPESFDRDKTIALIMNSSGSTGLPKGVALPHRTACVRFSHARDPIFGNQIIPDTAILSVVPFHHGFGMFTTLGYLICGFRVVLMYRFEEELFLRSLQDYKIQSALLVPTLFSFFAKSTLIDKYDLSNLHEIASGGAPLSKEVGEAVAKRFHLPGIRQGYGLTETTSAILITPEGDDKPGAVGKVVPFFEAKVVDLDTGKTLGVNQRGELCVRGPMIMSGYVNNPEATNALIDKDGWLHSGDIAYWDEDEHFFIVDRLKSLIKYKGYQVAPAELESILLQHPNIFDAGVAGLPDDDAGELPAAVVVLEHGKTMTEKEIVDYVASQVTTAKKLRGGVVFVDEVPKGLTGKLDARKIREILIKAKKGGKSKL
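Biochemical qHTS of compounds, final roughly 60 µM downward over six points, against 10 nM purified firefly luciferase using Km concentrations of substrates (10 uM D-luciferin, 10 uM ATP) in Tris acetate pH 7.5 buffer; luminescence output.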
NPC1 promoter act = qHTS Assay for NPC1 Promoter Activators. hit rate 2.4% among 320,000. Potency, µM (titrated, usually from 9.22 µM), inactives show at the top dose activation, hits mostly activators. AID 485313, 2010. Huh7 NPC1 promoter luciferase reporter, 24 h; further: % of control where 0% means no effect; nearly all actives have a fitted effect of over 60% in size
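Stably transfected Huh7 (NPC1 promoter→luciferase), 1500 cells/well in Opti-MEM + 10% FBS, 2 h settle, then compound 24 h at 37 °C. Luminescence after 10 min with Amplite reagent.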
* marks the source's active call; other numbers are inactive results; ? = inconclusive; · = no result given; [ ] = dose if it differs, or a comment. A selection: hits, their analogues and other compounds. The true share with any hit is near 7.4%. The call rests on the fitted dose curve; in most records, active means well fitted curve in the direction sought with a large enough effect; inconclusive means small, poorly fitted or top-dose-only effect, or another doubt; inactive means no such curve, though single readings can be large; an effect the other way counts as inactive or inconclusive. Potency means the concentration at half of the fitted maximal effect.

SMILES	SMN2 splice up	Luc counter	Rab9 prom act	ELG1 genotox	FLuc counter	NPC1 promoter act
COc1ccc(C)cc1NC(=O)C1CCN(S(=O)(=O)c2ccc3[nH]c(=O)oc3c2)CC1	·	·	·	·	-15%	·
Fc1ccccc1Cc1cn2cc(-c3ccc(Cl)cc3)nc2s1	?	·	·	·	0.3µM*	·
COc1ccc(-c2noc(CCC(=O)N3CCN(c4ccc(Cl)cc4)CC3)n2)cc1	·	·	·	4%	·	·
Cc1ccc(C(=O)N/N=C\c2c(C)nn(-c3ccccc3)c2Cl)cn1	?	?	-4%	6%	11µM*	3%
O=C(COC(=O)C1CCC1)NC(=O)c1ccccc1	·	·	1%	-4%	?	1%
CC1CCN(c2oc(-c3ccccc3Cl)nc2C#N)CC1	·	·	?	?	11µM*	?
O=C(COc1ccc(Cl)cc1)c1ccc(O)cc1O	·	·	?	?	8.5µM*	30%
CCC(=O)Nc1cccc(-c2nnc(SCC(=O)NCc3ccco3)n2C)c1	2%	-6%	-2%	0%	-2%	-2%
Cc1ccccc1Nc1ncnc2c1cnn2-c1ccccc1	11µM*	1%	?	8.2µM*	17µM*	?
COC(=O)N1C(=O)[C@@](c2ccccc2)(C2CCCCC2)N1C(=O)OC	·	·	-3%	16%	6%	-3%
Cc1ccnc(NC(=O)c2cccc(NC(=O)Cc3ccccc3)c2)c1	·	-4%	-2%	8%	?	-1%
Cn1c(SCC(=O)NCC2CCCO2)ncc(C(=O)Nc2ccccc2)c1=O (stereo not given)	·	·	2%	?	?	0%
Cc1cc(C)cc(Oc2coc3cc(OCC(=O)NC4CCCCC4)ccc3c2=O)c1	-3%	·	·	·	3%	·
CNC(=O)c1ccc(=O)n(Cc2cccc(C(F)(F)F)c2)c1	18%	-1%	2%	1%	-1%	-4%
C/C(=N/NC(=O)c1ccoc1C)c1cccc(NC(=O)C(F)(F)F)c1	18%	-5%	28%	?	?	15%
CCCCC1CCC(CCCC(C)CCC(=O)O)CC1 (stereo not given)	-8%	·	·	·	27µM*	·
O=C(O/N=C1/CCSc2ccccc21)c1ccccc1	-12%	?	-5%	0%	0.67µM*	7%
Cc1nn2c(-c3ccco3)ccnc2c1-c1ccc(Br)cc1	12%	·	·	·	9.5µM*	·
COC(=O)CNC(=O)C1(C)C=CC2(CCCCC2)N1C(C)=O (stereo not given)	5%	0%	·	·	·	·
COc1ccccc1C(=O)NC(=O)COC(=O)c1ccc(Cl)nc1	·	·	3%	-4%	2%	-1%
Fc1cccc(F)c1/C=C/c1ccc2ccccc2n1	·	·	4µM*	0.58µM*	0.27µM*	?
O=C(c1ccccc1)c1ccc2nc(-c3ccco3)c(-c3ccco3)nc2c1	7%	-4%	?	12%	5.4µM*	24%
C/C(CC(=O)Nc1ccccn1)=N\NC(=O)c1ccccc1O	·	·	2%	16µM*	17µM*	1%
CCCOc1ccccc1OCC(=O)Nc1cccc(S(=O)(=O)NC2=NCCC2)c1	·	·	-44%	-2%	-7%	0%
COc1ccc(OCC(O)COc2ccc(C(=O)O)cc2)cc1 (stereo not given)	10%	-5%	-3%	3%	15µM*	3%
CC(C)(C)C(=O)Nc1ccc(-c2cnco2)cc1	·	·	18%	14%	17µM*	21%
CN(c1ccc(C(=O)NCCSC(C)(C)C)cc1)S(C)(=O)=O	11µM*	4%	?	10µM*	19µM*	?

Screening results from PubChem.
